In the supplement of paper PMC12808144:

What was measured:
NHEM-hTERT = assay: cell viability relative to DMSO control (fraction of DMSO control); higher = less cytotoxic, active = 0.5 or less; settings: 1 µM; 120 h
Procedure, shortened: (§1)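 Cells in 40 µl per well went into 384-well plates pre-spotted acoustically with a TargetMol library of 315 approved anti-cancer drugs, each at 1 µM in duplicate, for 120 h. Seeding was 2500/well for NHEM-hTERT immortalized melanocytes and 1500/well for patient-derived Mel-DCC-11 and its resistant subline Mel-DCC-11-R, which was run alone and with 8 µM of its selecting drug. Luminescence was read with ATPlite 1step. Viability was normalised to vehicle-treated controls and averaged over duplicates.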

Mel-DCC-11-R = assay: cell viability relative to DMSO control (fraction of DMSO control); higher = less cytotoxic, active = 0.8 or less; settings: 1 µM, 120 h
Procedure, shortened: as §1

Measured: cell viability

CCOC(=O)[C@@H](N)Cc1ccc(-c2cc(O[C@H](c3ccc(Cl)cc3-n3ccc(C)n3)C(F)(F)F)nc(N)n2)cc1.O=C(O)CNC(=O)c1ccccc1 [Telotristat Etiprate]
inactive: NHEM-hTERT 1.04 | Mel-DCC-11-R; vemurafenib co-treatment 0 µM 1.08 | Mel-DCC-11-R; vemurafenib co-treatment 8 µM 1.07

CCOC(N)=O [Urethane]
inactive: NHEM-hTERT 1.09 | Mel-DCC-11-R; vemurafenib co-treatment 0 µM 0.987 | Mel-DCC-11-R; vemurafenib co-treatment 8 µM 1

CS(=O)(=O)OCCCCOS(C)(=O)=O [Busulfan]
inactive: NHEM-hTERT 1.14 | Mel-DCC-11-R; vemurafenib co-treatment 0 µM 0.994 | Mel-DCC-11-R; vemurafenib co-treatment 8 µM 1.13

COc1ccc(-c2cc(=S)ss2)cc1 [Anethole trithione]
inactive: NHEM-hTERT 1.05 | Mel-DCC-11-R; vemurafenib co-treatment 0 µM 1.04 | Mel-DCC-11-R; vemurafenib co-treatment 8 µM 1.13

CC(C)(C)c1nc(-c2cccc(NS(=O)(=O)c3c(F)cccc3F)c2F)c(-c2ccnc(N)n2)s1 [Dabrafenib]
inactive: NHEM-hTERT 0.976 | Mel-DCC-11-R; vemurafenib co-treatment 0 µM 1.03 | Mel-DCC-11-R; vemurafenib co-treatment 8 µM 0.894

O=S(=O)([O-])CCS.[Na+] [Mesna]
inactive: NHEM-hTERT 1.09 | Mel-DCC-11-R; vemurafenib co-treatment 0 µM 1.11 | Mel-DCC-11-R; vemurafenib co-treatment 8 µM 1.08

O=C([O-])CCCc1ccccc1.[Na+] [Sodium Phenylbutyrate]
inactive: NHEM-hTERT 1.1 | Mel-DCC-11-R; vemurafenib co-treatment 0 µM 1 | Mel-DCC-11-R; vemurafenib co-treatment 8 µM 1.07
